Shown is part of a subset that was picked to be rich in hits.
Sfp inh – blocks B. subtilis Sfp PPTase activity. Q9F4F7. Biochemical Sfp PPTase activity, qHTS. Potency, µM, for the others: largest response in the series, negative = inhibition, most hits filed as inhibitors. actives 3.5% (n = 310,000);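 further: the enzyme is Sfp with the accession as filed and its product quenches rhodamine fluorescence; 0% = enzyme reaction without inhibitor and -100% = no enzyme wells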
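After 15 min at room temperature with compound, 15 nM Sfp received 5 uM rhodamine-CoA plus 12.5 uM BHQ-2-ybbR (50 mM Hepes pH 7.6, 10 mM MgCl2). Rate came from the fluorescence difference over 30 min, ex 525/em 598 nm.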
VDR inh – blocks the human vitamin D receptor; P11473; VDR-SRC2-3 peptide fluorescence polarization, 2 h; Potency, µM, for inactives: max response, negative = inhibition, most hits filed as inhibitors; actives 0.93% (n = 400,000); further: on the % scale 0 is the no-effect control and ±100 the full control effect
Target sequence (P11473 whole entry, looked up): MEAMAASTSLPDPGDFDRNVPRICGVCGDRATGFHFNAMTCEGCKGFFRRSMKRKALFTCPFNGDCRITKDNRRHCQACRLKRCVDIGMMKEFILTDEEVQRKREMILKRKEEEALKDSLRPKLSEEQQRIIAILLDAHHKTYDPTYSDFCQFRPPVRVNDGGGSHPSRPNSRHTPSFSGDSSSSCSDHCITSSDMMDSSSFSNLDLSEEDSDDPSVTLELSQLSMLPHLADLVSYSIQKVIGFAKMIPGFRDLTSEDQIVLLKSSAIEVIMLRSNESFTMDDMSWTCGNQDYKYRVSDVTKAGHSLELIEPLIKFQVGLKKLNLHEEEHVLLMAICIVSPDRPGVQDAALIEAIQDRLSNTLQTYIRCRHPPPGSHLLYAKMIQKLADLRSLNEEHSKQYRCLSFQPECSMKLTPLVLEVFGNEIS
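Reagent solutions, kept cold and dark, are dispensed first; compounds are then pinned in at 23 nl, plates briefly spun, and incubated 2 h at ambient temperature. Inhibition of VDR–SRC2-3 peptide binding is read by fluorescence polarization.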
GRP78 ERSR act – ER stress response induction in glioma. U87-MG GRP78 promoter luciferase reporter, 16 h. Potency, µM, without a hit: top-dose activation, usual class: activators. actives 0.02% (n = 420,000). AID 602332; further: series mostly up to about 76 µM; % of control where 0% means no effect; nearly all actives have a fitted effect of over 35% in size
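Stably transfected U87-MG human glioma cells carrying a GRP78-based luminescent sensor were seeded at 1000 cells/well, pin-dosed with compounds and incubated 16 h. Luciferase reagent was then added, and end-point luminescence was read after 10 min at room temperature.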
ALOX12 inh – blocks human arachidonate 12S-lipoxygenase | purified 12hLO, xylenol orange hydroperoxide absorbance | Potency, µM (series often up to 108 µM), inactives show top-dose activity change, negative = inhibition, actives largely listed as inhibitors | actives 1.1% (n = 580,000); further: on the % scale 0 is the no-effect control and ±100 the full control effect
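Purified human 12hLO (150 nM final) in 25 mM Hepes, 0.01% Triton X-100, pH 7.0 was preincubated 15 min at room temperature with compound. Then 40 uM arachidonic acid was added, 30 min. Hydroperoxide was read by Fe-XO absorbance ratio 573/405 nm.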
G9a block – inhibitors of human histone lysine methyltransferase G9a. Q96KQ7. G9a H3K9 monomethylation, AlphaScreen, 2 h. Potency, µM (titrated, usually from 102 µM), without a hit: at the highest dose activity, negative = inhibition, actives largely listed as inhibitors. actives 8.8% (n = 350,000). AID 504332; further: on the % scale 0 is the no-effect control and ±100 the full control effect; nearly all actives have a fitted effect of over 75% in size
Target sequence (Q96KQ7 913-1193 limits assumed): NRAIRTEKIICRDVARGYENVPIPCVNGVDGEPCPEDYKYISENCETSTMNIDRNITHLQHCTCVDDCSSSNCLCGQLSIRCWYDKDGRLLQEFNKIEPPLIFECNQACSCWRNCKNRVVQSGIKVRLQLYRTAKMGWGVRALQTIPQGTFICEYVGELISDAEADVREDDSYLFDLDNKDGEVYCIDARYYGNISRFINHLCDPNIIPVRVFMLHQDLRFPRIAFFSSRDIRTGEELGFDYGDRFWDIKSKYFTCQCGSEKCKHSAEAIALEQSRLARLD
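Compounds were preincubated with 20 nM G9a for 15 min, after which biotinylated H3K9 peptide (500 nM) and SAM (20 uM) started a 2 h room-temperature reaction. Monomethylated product was quantified by antibody-based AlphaScreen chemiluminescence.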
Numbers without * were called inactive; ? = inconclusive; . = no result shown; [ ] = remark or other dose. The call rests on the fitted dose curve; in most records, active means well fitted curve in the direction sought with a large enough effect; inconclusive means small, poorly fitted or top-dose-only effect, or another doubt; inactive means no such curve, though single readings can be large; an effect the other way counts as inactive or inconclusive. Potency means the concentration at half of the fitted maximal effect.

SMILES	Sfp inh	VDR inh	GRP78 ERSR act	ALOX12 inh	G9a block
CCN1CC(CN(C)Cc2cn(-c3ccccc3C)nc2-c2ccc(OC)c(F)c2)CC1=O (centres undefined)	.	.	.	10%	.
COc1ccc(-c2cc(C(=O)O)c3ccccc3n2)c(OC)c1	5%	10%	0%	?	-38%[12.7 µM]
O=C(/C=C\c1ccc(-c2ccccc2)o1)c1ccccc1	11µM*	-14%	2%	?	10µM*
O=C(NCc1ccccc1)c1ccc(C2Nc3ccccc3S(=O)(=O)N2)cc1 (centres undefined)	.	.	.	-9%	.
Cc1ccccc1OCCN1C(=O)C(=O)c2cccc(C)c21	-3%	50µM*	-4%	?	24%[59 µM]
Cc1cc(/C=C2/C(=O)N(C)C(=S)N2C)ccc1N1CCCC1	-8%	-11%	7%	-16%	8.9µM*
Oc1ccc(CN2CC(CNc3ccccc3)C3(C2)CN(c2ccccc2)C3)cc1 (centres undefined)	.	.	.	63µM*	.
CCOC(=O)C1CCN(C(=O)c2cccs2)CC1	8%	16%	4%	-21%	-4%
O=C(Nc1sc2c(c1C(=O)O)CCC2)c1cccc(Cl)c1	-7%	2%	1%	?	-12%[2.33 µM]
CC(C)NS(=O)(=O)c1ccc(C(=O)NCc2ccc(-c3nc4ccccc4s3)o2)cc1	.	.	.	25µM*	.
Cc1ccc(-c2nc(S(=O)(=O)c3ccccc3)c(SCC(=O)NCC3CCCO3)o2)cc1 (centres undefined)	-9%	2%	-1%	?	35µM*
CC1=CC(=O)[C@H]2C(C)(C)CCC[C@]2(C)[C@@]1(O)CO	11%	-5%	-2%	-5%	-7%[59 µM]
Cc1ccc(CN2CCC(CNC(=O)CCc3nnc4ccc(N5CCCCC5)nn34)C2)cc1 (centres undefined)	.	.	.	11%	.
O=C1C(=O)N(C2CCCC2)C(=O)N1Cc1ncc(-c2ccc(Cl)cc2)o1	.	.	.	-13%	.
CN(C)S(=O)(=O)c1cccc(NC(=O)CCCC2CCCCC2)c1	.	-2%	10%	-2%	.
CN(Cc1ccc(C(=O)NCC(F)(F)F)cc1)C(=O)c1ccccc1	.	.	.	12%	.
Cc1ccc(-c2csc(NC(=S)NC(=O)/C=C/c3ccco3)n2)cc1	-7%	2%	-3%	-28%	13%
CN(CCO)C(=O)COc1cc(O)c2c(=O)cc(-c3ccccc3)oc2c1	.	.	.	0%	.
CCOC(=O)N1CCc2c(sc(NCc3cccc(F)c3)c2C(=O)Nc2ccc(OC)cc2)C1	.	?	-5%	?	?
COc1cccc(F)c1C(C[N+](=O)[O-])c1c(N)n(C)c(=O)n(C)c1=O (centres undefined)	-3%	79µM*	-14%	?	?
CC(c1ccccc1)N1CCn2c(nc3cc(NC(=O)c4cccs4)ccc32)C1 (centres undefined)	5%	-5%	3%	3%	?
C/C(=C(/CCO)SSC[C@@H]1CCCO1)N(C=O)Cc1cnc(C)nc1N	9%	14µM*	-3%	.	-40%[21.5 µM]
CCOC(=O)c1csc(N/N=C2\CCc3ccccc32)n1	-15%	5%	4%	?	28µM*
C/C(=N\NC(=O)COc1ccc(C(C)(C)C)cc1)c1ccc(N2CCOCC2)cc1	2%	17%	-2%	8%	10µM*
CCOn1c(=O)c(-c2cccc(Br)c2)[n+]([O-])c2ccccc21	19%	13%	-2%	202%	11%[59 µM]
SMILES	Sfp inh	VDR inh	GRP78 ERSR act	ALOX12 inh	G9a block
Cc1cc(OCC(=O)N2CCC[C@@H]2C(=O)O)c2c(C)c(C)c(=O)oc2c1	16%	1%	-4%	31%	-6%
CCOc1ccc(S(=O)(=O)N2CCOCC2)cc1NC(=O)c1ccc(N2CCCC2=O)cc1	.	-6%	-1%	2%	32µM*
Cc1nnc(NC(=O)CSc2nc3[nH]ncc3c(=O)[nH]2)s1	8%	2%	0%	-5%	35µM*
O=C1/C(=C/c2ccncc2)SC(=S)N1C1CCS(=O)(=O)C1 (centres undefined)	50µM*	-25%	-7%	-3%	?
Cc1n[nH]c(=S)n1/N=C/c1ccc(OCc2ccc(Cl)cc2)cc1	-24%	-3%	4%	?	?
S=c1[nH]nc(-c2ccc3ccccc3n2)n1-c1ccc2c(c1)OCCO2	-2%	-1%	-2%	0%	.
C/C(=N/NC(=S)NCc1ccccc1)c1ccncc1	.	.	.	-5%	.
CCN(CC)c1ccc(NC(=O)c2ccccn2)cc1S(=O)(=O)Nc1ccccc1OC	.	79µM*	-4%	?	2.5µM*
O=[N+]([O-])c1nn(-c2ccc(Cl)cc2)n(O)c1=NCc1cccnc1	6%	6%	7%	?	?
c1cc2c(cc1CN1CCN(C3CCCCCC3)CC1)OCO2	56µM*	22%	-1%	?	10µM*
O=C(CC1C(=O)NCCN1Cc1ccccc1C(F)(F)F)NCCN1CCCCC1=O (centres undefined)	4%	-8%	-4%	5%	40µM*
COc1ccc(OC)c(-c2cc(C(=O)O)c3ccc(C)c(C)c3n2)c1	.	.	.	-5%	.
Oc1ccc(Nc2nc(-c3cccs3)cs2)cc1	0%	-7%	0%	-8%	?
CCCOc1ccc(/C(O)=C2/C(=O)C(=O)N(CCCN3CCOCC3)C2c2ccncc2)cc1 (centres undefined)	?	.	.	.	14µM*
COc1ccc(Cl)cc1NC(=O)N1CCN(c2ccc(=O)n(-c3ccc(C)c(C)c3)n2)CC1	.	.	.	2%	.
C/C(=C(/CCO)SSCC1CCCO1)N(C=O)Cc1cnc(C)nc1N (centres undefined)	.	56µM*	-4%	-21%	13µM*
Cc1ccc(N2C(=O)C3C4C=CC(CNC(=S)Nc5cccc(Cl)c5)(O4)C3C2=O)cc1 (centres undefined)	35µM*	?	-4%	?	8.9µM*
CC(=O)Oc1cc(-c2coc3cc(OC(C)=O)c(OC(C)=O)c(OC(C)=O)c3c2=O)cc(OC(C)=O)c1OC(C)=O	-91%	18µM*	-5%	.	-140%[2.33 µM]
COc1ccc(Nc2c(-c3ccc(OC)cc3)nc3cnccn23)cc1	2%	-5%	-4%	?	?
CC(=O)C1=C(C)NC(=S)NC1c1ccc(F)cc1 (centres undefined)	.	.	.	-9%	.
COc1ccc(C2Nc3ccccc3-c3cc(C)nn32)cc1O (centres undefined)	.	.	.	-5%	.
COCCOc1cc(NC(=O)c2sccc2Oc2ccc([N+](=O)[O-])cc2F)c(Cl)cc1Cl	1%	12%	-6%	131%	-38%[59 µM]
CC(=O)c1cccc(OCC(O)CNCC2CCCCC2)c1 (centres undefined)	3%	9%	-1%	?	-5%
CCOC(=O)C1=C(C)N=c2s/c(=C\c3ccc(OCC(=O)O)cc3)c(=O)n2C1c1ccc(OC(C)C)cc1 (centres undefined)	-11%	50µM*	-1%	?	?
CCc1ccc(NC(=S)N(Cc2cccnc2)Cc2ccco2)cc1	6%	-3%	-4%	8%	-13%
SMILES	Sfp inh	VDR inh	GRP78 ERSR act	ALOX12 inh	G9a block
O=S(=O)(c1ccc(F)cc1)N1CCN(c2ccc(F)cc2)CC1	0%	-11%	-2%	-2%	7%
Cc1cc(C)cc(N(C(=O)Cn2nnc3ccccc32)C(C(=O)NCc2ccco2)c2ccncc2)c1 (centres undefined)	45µM*	-3%	3%	-12%	?
COc1cccc(CN2CCN(Cc3cc(OC)c(OC)cc3[N+](=O)[O-])CC2)c1	56µM*	-7%	-2%	.	7.9µM*
FC(F)(F)c1ccccc1CNCc1ccccc1	.	.	.	14%	.
Cc1ccc(N2/C(=N/c3nc(C)cc(C)n3)NC(=O)CC2C(=O)O)cc1 (centres undefined)	13%	-4%	-2%	-11%	-9%
COc1ccc(/C(C)=N/Nc2ccc(C(=O)O)cc2)cc1OC	12%	-8%	-7%	-15%	?
CCOC(=O)C1=C(C)N=c2s/c(=C\c3ccc(OC(C)=O)c(OCC)c3)c(=O)n2C1/C=C/c1ccccc1 (centres undefined)	45µM*	-25%	-3%	-14%	-1%[59 µM]
Cc1cccc(N2CCC(N=CN(C)C)=N2)c1	?	3%	5%	45µM*	4µM*

High-throughput results deposited in PubChem by National Center for Advancing Translational Sciences (NCATS).
